In the library only some 6% were active in any assay of this set; here they are far more common.
D1 PAM: human D1 dopamine receptor positive modulation; AID 504651; P21728; HEK293 TREx D1 cells, calcium flux, dopamine EC20 potentiation; potentiation, % at 10 µM; 360,000 tested, 0.036% active; in the data active means potentiation above about 30%; further: 0% is about no effect
D1 antagonist: human D1 dopamine receptor antagonism. P21728. HEK293 TREx D1 cells, calcium flux, dopamine EC80; active compounds read low. activity change, negative = inhibition, % at 10 µM. 360,000 tested, 3.2% active; in the data active means activity change below about -30%; further: on the % scale 0 is the no-effect control and ±100 the full control effect
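After overnight tetracycline induction at 30 C, force-coupled D1 HEK293 cells took up a no-wash calcium dye at room temperature. Compounds were added and monitored 180 s, and the response to EC80 dopamine was then recorded.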
DRD3 agonist: agonists of human D3 dopamine receptor | max activation, % | D3R DiscoveRx beta-arrestin cells, luminescence, 90 min | P35462 | 410,000 tested, 0.58% active; in the data active means max activation above about 30%; further: 0% is about no effect
Target sequence (P35462 whole entry, looked up): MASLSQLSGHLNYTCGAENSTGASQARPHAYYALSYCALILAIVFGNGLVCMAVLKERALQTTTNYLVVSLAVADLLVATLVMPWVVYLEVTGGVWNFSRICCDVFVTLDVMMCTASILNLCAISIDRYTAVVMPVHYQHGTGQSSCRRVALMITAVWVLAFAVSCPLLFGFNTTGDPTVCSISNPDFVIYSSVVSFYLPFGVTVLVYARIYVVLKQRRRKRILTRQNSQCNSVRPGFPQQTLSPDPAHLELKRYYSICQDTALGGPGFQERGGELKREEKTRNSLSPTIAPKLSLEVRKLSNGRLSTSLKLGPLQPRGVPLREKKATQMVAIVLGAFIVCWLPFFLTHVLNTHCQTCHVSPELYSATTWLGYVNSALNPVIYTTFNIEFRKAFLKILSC
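Agonist-mode cell screen: cells plated at 1500/well and incubated overnight at 37 °C, then exposed to library compounds for 90 min at 37 °C. Detection reagent was added for 30–60 min at room temperature, and luminescence was read.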
D1 agonist: agonists of human D1 dopamine receptor. activation, % at 2 µM. 360,000 tested, 1% active. P21728. HEK293 T-REx D1 cells, calcium flux, agonist mode; in the data active means activation above about 30%; further: 0% is about no effect
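Agonism was scored from calcium flux recorded over 180 s (1 read/s) after pintool compound addition, following a 10-cycle baseline. Cells were inducible force-coupled HEK293 TREx D1, plated overnight at 30 C and loaded with no-wash calcium dye.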
D3 antag: D3 dopamine receptor (human) antagonism; P35462; D3R cells, DiscoveRx beta-arrestin luminescence, antagonist mode; active compounds read low; max response, negative = inhibition, %; 360,000 tested, 2.5% active; in the data active means max response below about -50%; further: on the % scale 0 is the no-effect control and ±100 the full control effect
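Cells plated overnight at 1500 cells/well, then exposed to library compounds with dopamine controls for 90 minutes at 37 degrees C. DiscoveRx reagent added for 30–60 minutes at room temperature; luminescence read, quantitative HTS format.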
* = called active by the depositor; u = inconclusive; x = no result given.

SMILES	D1 PAM	D1 antagonist	DRD3 agonist	D1 agonist	D3 antag
O=C(NCCSC1CCCCC1)c1ccccc1	-16	-77*	-2	0	-3
O=C(NCc1cccs1)C1CCCN(c2nc3ccccc3o2)C1 (centres undefined)	-4	-46*	3	1	8
COc1ccccc1N1CCN(CC(O)COc2ccc(S(=O)(=O)N3CCOCC3)cc2)CC1 (centres undefined)	-6	-21	-31	10	-81*
CCOc1cc(Br)c(Br)c(C=Nc2ccc(NC(C)=O)cc2)c1O	5	13	3	2	-100*
CCCc1cc(=O)oc2cc(C)cc(OCC(=O)NC3CCN(Cc4ccccc4)CC3)c12	9	-4	-20	-1	-28
COc1ccc(NC(=O)CS(=O)(=O)c2cn(CC(=O)N(C(C)C)C(C)C)c3ccccc23)c(OC)c1	8	3	-2	0	10
COc1ccccc1C1C=C(c2ccc(Cl)cc2)Nc2nc(-c3ccc(Cl)cc3)nn21 (centres undefined)	-2	-12	3	11	x
O=C(Nc1ccc(Cl)c(S(=O)(=O)N2CCCCC2)c1)c1ccncc1	-3	-11	6	8	0
CCCNC(=O)C1CCN(c2nc(C)cc(C)n2)CC1	2	-14	0	-1	18
O=C(NCc1cccnc1)c1ccc(CS(=O)(=O)Cc2ccc(Cl)cc2)o1	0	-4	6	3	47
CCN1C(=O)C(Cc2nc3ccccc3c(=O)n2-c2ccccc2)c2cc(Br)ccc21 (centres undefined)	-1	6	-5	1	x
CCN(CC)CCN(C(=O)c1ccc2ncsc2c1)c1nc2cc3c(cc2s1)OCO3	-3	-46*	-17	1	-4
CCCC(=O)N(C1CC(C)C(C#N)(C#N)C1(C#N)C#N)N(C)C (centres undefined)	-15	-36*	-8	6	-62*
Nc1nc(N)c(N=Nc2ccc(S(N)(=O)=O)cc2)c(=O)[nH]1	4	9	-6	3	-55*
Cc1cc(OCCCN2CCC(C(O)(c3ccccc3)c3ccccc3)CC2)ccc1Br	x	x	-9	x	0
CCOC(=O)C1CCCN(c2c(N3CCC(N4CCCCC4)CC3)c(=O)c2=O)C1 (centres undefined)	x	-33*	-9	2	-23
Cc1ccc(COc2ccsc2-c2n[nH]c(=S)n2C)cc1	2	-16	6	4	48
Cc1cccc(-n2ncc(C(=O)N3CCOCC3)c2C2CCN(C(=O)OC(C)(C)C)CC2)c1	-5	-77*	-5	1	x
CCOc1cc(C(=O)N/N=C/c2ccoc2)cc(OCC)c1OCC	-11	4	-16	2	-70*
COc1ccc(N2CCN(Cc3cc4c(cc3O)CCC4)CC2)cc1	5	-2	-5	0	-87*
Nc1[nH]c(C(=O)c2ccccc2)c(-c2ccc(Cl)cc2)c1C(=O)NCc1ccccc1	x	x	57*	x	0
CCn1c(O)c(N=NC2=NC(=O)CS2)c2ccccc21	0	-6	-16	-1	-79*
CC(=O)Nc1ccc(S(=O)(=O)Oc2ccc(/C=N/NC(=O)c3ccc(Cl)cc3)cc2)cc1	-10	-23	-4	8	u
CC(Sc1nnc(-c2ccco2)n1C)C(=O)N1C(C)CCCC1C (centres undefined)	-4	-41*	4	5	16
CCS(=O)(=O)c1nc(S(=O)(=O)c2ccc(Cl)cc2)c(NCc2ccc(Cl)cc2)s1	-2	-8	-14	2	x
SMILES	D1 PAM	D1 antagonist	DRD3 agonist	D1 agonist	D3 antag
COc1ccc(-c2[nH]c(-c3ccc(F)cc3)nc2SCC(=O)Nc2ccc(OC)c(OC)c2)cc1	0	7	-8	0	x
CCc1cccc(NC(=O)COc2cc(=O)n(CC)c3ccccc23)c1	-1	4	-8	0	x
COc1cccc(N2C(N)=NC(N)=NC2(C)C)c1	0	-54*	3	0	5
COc1ccc2c(c1)c1c(c(=O)n(-c3ccccc3C)c(=O)n1CC(N)=O)n2C	-1	10	-10	-1	x
O=C(NCc1ccc(Cl)cc1)c1cnc(N2CCOCC2)c2ccccc12	-6	-6	1	1	x
O=C(Nc1nnc(-c2cccs2)o1)c1cccc(Oc2ccccc2)c1	-6	-16	1	85*	-19
CN(C)/C=C(\C(=O)c1ccccc1)c1nnnn1-c1ccccc1	-11	2	0	2	18

Screens as filed in PubChem BioAssay.
